# Out of some 310,000 compounds screened, about 2,200 (0.71%) showed an effect of 50% or more. The effect is printed as a negative number. Shown is part of a subset that was picked to be rich in strong results.
# Target: human ether-à-go-go-related gene (hERG) potassium channel (human, UniProt Q12809)
# Test: primary screen, population patch clamp on CHO cells stably expressing hERG; higher = less effect of the substance
# Procedure: Briefly, Chinese hamster ovary (CHO) cells stably expressing the hERG channel were dislodged from tissue culture flasks and dispensed into PPC plates. […] During the recording, background leak currents were estimated by a 100 ms step to -80 mV from an initial holding potential of -70 mV and subtracted from the subsequent current measurement. The campaign was conducted in two phases using slight differences in recording protocol. In the first phase, the initial voltage pulse used a 100 ms step to -30 mV from a holding potential of -70 mV, a 2 s conditioning step to +25 mV, and a 2 s test step to -30 mV. During the second phase of the screen, the potential during the conditioning step was raised to +45 mV. In both phases of the campaign, a secondary voltage pulse was applied using the same parameters as the second phase initial pulse. The initial and secondary pulses were applied in the absence of compound, and upon application of 1 μM and 10 μM test concentrations. Small molecule effects on hERG current density were quantified by […].
# Chain of human ether-à-go-go-related gene (hERG) potassium channel (Q12809 whole entry, looked up): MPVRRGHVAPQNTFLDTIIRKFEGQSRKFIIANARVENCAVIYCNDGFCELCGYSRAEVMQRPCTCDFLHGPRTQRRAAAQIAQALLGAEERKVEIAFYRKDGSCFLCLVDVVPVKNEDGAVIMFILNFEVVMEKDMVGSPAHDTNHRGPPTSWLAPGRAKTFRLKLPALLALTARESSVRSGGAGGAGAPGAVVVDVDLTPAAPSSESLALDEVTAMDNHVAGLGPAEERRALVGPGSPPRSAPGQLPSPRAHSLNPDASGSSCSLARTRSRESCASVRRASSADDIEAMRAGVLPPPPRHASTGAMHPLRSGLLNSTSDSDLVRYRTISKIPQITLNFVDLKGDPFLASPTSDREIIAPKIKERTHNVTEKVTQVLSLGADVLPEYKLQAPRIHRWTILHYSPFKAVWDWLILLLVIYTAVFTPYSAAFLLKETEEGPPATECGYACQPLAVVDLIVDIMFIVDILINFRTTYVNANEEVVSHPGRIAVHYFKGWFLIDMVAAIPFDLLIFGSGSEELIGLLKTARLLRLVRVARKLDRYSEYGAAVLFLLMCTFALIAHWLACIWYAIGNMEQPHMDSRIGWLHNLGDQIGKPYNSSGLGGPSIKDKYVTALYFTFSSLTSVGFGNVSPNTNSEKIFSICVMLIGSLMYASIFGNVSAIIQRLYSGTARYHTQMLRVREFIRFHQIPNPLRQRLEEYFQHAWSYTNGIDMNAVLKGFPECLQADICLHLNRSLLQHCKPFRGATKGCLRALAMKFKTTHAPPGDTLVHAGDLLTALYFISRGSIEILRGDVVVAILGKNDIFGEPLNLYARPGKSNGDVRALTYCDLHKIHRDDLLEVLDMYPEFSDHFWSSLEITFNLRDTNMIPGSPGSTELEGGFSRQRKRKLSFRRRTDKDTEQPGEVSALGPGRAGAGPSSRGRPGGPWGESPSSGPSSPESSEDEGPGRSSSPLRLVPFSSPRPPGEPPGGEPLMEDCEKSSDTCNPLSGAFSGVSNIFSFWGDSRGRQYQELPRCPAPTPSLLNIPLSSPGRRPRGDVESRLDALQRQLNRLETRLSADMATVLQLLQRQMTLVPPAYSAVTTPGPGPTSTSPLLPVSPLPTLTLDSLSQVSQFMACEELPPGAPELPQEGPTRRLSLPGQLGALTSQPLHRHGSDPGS
row,Compound,"hERG current change (%, negative = inhibition) at 1uM [%]"
1,CCCn1c(N)c(C(=O)CSc2nnc3n2CCCCC3)c(=O)[nH]c1=O,4.02
2,N/C(=N\OC(=O)CC1CCCCC1)c1ccncc1,12.3
3,CC(=O)N=c1c(C#N)cc2c(=O)n3ccccc3nc2n1CCCOC(C)C,8.03
4,Cl.Nc1nc(N2CCN(c3ccccn3)CC2)nc2ccccc12,-52.8
5,CCOc1nc(C)cc(C)c1S(=O)(=O)c1ccc(Cl)cc1,9.36
6,Cc1cc(N2CCN(C(=O)c3ccco3)CC2)nc(-c2ccccc2)n1,-22.6
7,O=C(Cc1c(F)cccc1Cl)OCN1C(=O)c2ccccc2C1=O,17.4
8,COc1ccccc1CNC(=O)C(CCSC)NS(=O)(=O)c1ccc2c(c1)oc(=O)n2C (stereo not drawn),15.7
9,O=C(c1ccc(Cl)cc1)c1cc([N+](=O)[O-])ccc1N1CCOCC1,10.3
10,O=C(C1CCN(CC2CC=CCC2)CC1)N(CCc1ccccc1)Cc1ccccc1 (stereo not drawn),-47
11,Cc1cc2n(n1)SC(Nc1cc(Cl)ccc1Cl)N2 (stereo not drawn),7.4
12,O=C(Cn1cnc2cc([N+](=O)[O-])ccc2c1=O)Nc1ccccc1Cl,6.18
13,Cc1nc(NC(=O)CC(C)C)sc1-c1csc(Nc2ccc(Cl)cc2)n1,12.5
14,CCN(CC)CCNC(=O)c1ccc(NC(=O)c2ccc(Cl)c(S(=O)(=O)N3CCCCCC3)c2)cc1.Cl,1.9
15,O=S(=O)(Nc1cccc(-c2ccc(N3CCCCCC3)nn2)c1)c1cccc(F)c1,14.3
16,COc1ccc(C(=O)Nc2nc(N3C(=O)c4ccccc4C3=O)n(-c3ccccc3)n2)cc1,3.14
17,CCOC(=O)c1cnc(N)nc1C(F)(F)F,-2.92
18,COc1ccccc1/C=C/C(=O)Nc1cccc(S(=O)(=O)NC2=NCCCCC2)c1,13.1
19,CC1CCN(CCOCCOc2ccc(Br)cc2Cl)CC1.O=C(O)C(=O)O,-52
20,O=C1N(Cc2cccc(Cl)c2)C[C@@H]2C[C@@H](c3cccc4ncccc34)N3CCC[C@@]123,-2.07
21,Cc1nc2ccccc2c2oc(C(=O)N3CCN(C(=O)c4ccco4)CC3)cc12,-23.2
22,CCCCN1C(=N)C(CC)(CC)C(=O)NC1=O.Cl,27.4

row,Compound,"hERG current change (%, negative = inhibition) at 1uM [%]"
1,COc1cccc(-n2c(SCC(=O)NCCc3ccccc3)nnc2-c2ccoc2C)c1,-50.4
2,Cc1nnc(C)c2c(C)n(C(c3ccccc3)c3ccccc3)c(C)c12,-65.7
3,COC(=O)c1ccc(COc2ccc(/C=N/NC(=O)C(=O)Nc3ccc(OC)cc3)cc2OC)o1,9.15
4,Nc1nc(Br)c2ccccc2c1-c1ccccc1,9.58
5,O=C(OCC(=O)N1CCN(C(=O)c2ccco2)CC1)c1cncc(Br)c1,6.76
6,O=C(NCc1cc([N+](=O)[O-])ccc1O)c1cccnc1Sc1ccc(Cl)cc1,16.3
7,Cc1cccn2c(=O)nc(SCC(=O)N3CCC(Cc4ccccc4)CC3)nc12,-69.2
8,COc1nnc(-c2ccc(C)cc2)c2ccccc12,13.6
9,COc1ccc(OC)c(C2C(C#N)=C(N)Oc3c2c(C)nn3-c2cccc(Cl)c2)c1 (stereo not drawn),7.28
10,O=S(=O)(c1ccc(F)c(F)c1)N1CCN(Cc2ccc3c(c2)OCO3)CC1,-9.04
11,COc1ccc(CN(CC(=O)NC2CCCCC2)C(=O)CCCC(=O)Nc2ccccn2)cc1,9.4
12,COc1cccc(C(=O)C2CCCN(Cc3cccn3-c3ccccn3)C2)c1 (stereo not drawn),-84
13,COc1cccc(C(=O)Nc2cccc(-c3nc4ncccc4o3)c2C)c1,12.6
14,N#CCCn1cc(C(=O)Nc2ccc(C(=O)O)cc2)c(-c2ccc([N+](=O)[O-])cc2)n1,16
15,CC(C)c1ccc(NC(=O)CSc2nnc(-c3ccccn3)n2C)cc1,-4.65
16,CC1C(=O)CC(c2ccccc2)NC1c1ccccc1 (stereo not drawn),3.38
17,O=C(c1ccco1)N1CCN(c2ccnc3cc(Cl)ccc23)CC1,-63.6
18,O=C(CN1CCN(Cc2ccccc2)CC1)NC(=O)NC1CCCCC1,-16.1
19,CC1(C)CC(=O)C(C=NCCN2CCN(CC(=O)Nc3ccc(Cl)cc3)CC2)=C(O)C1,2.52
20,Cc1ccc(N(CC(=O)NCC2CCCO2)C(=O)Cn2nnc(-c3cccs3)n2)cc1 (stereo not drawn),2.07
21,CCCCn1c(N)c(N(CC)C(=O)c2ccccc2F)c(=O)[nH]c1=O,19.7
22,COc1ccc(CC2(CO)CCN(Cc3cnn(-c4ccccc4)c3)CC2)cc1,-57.2

row,Compound,"hERG current change (%, negative = inhibition) at 1uM [%]"
1,O=C(NCc1ccc(Cl)cc1)C(=O)NCC1OCCN1C(=O)c1cccs1 (stereo not drawn),3.06
2,O=C(NC1CCCCC1)NC1CCN(S(=O)(=O)c2ccc3c(c2)OCCO3)CC1,9.08
3,COc1ccc(-n2ccnc(SCC(=O)NC3CCCC3)c2=O)cc1,-4.46
4,Cl.O=C(COc1ccc(Br)cc1CNCCc1ccccc1)NCc1ccccc1,-11.5
5,CC1CCCC(NC(=O)CCCn2c(=S)[nH]c3ccccc3c2=O)C1C (stereo not drawn),5.25
6,COc1ccc(NC(=S)N(CCCN2CCCC(C)C2)Cc2cccs2)cc1 (stereo not drawn),-62.4
7,Cc1cccn2c(=O)c3cc(C(=O)NCC4CCCO4)c(=N)n(C4CCCCC4)c3nc12 (stereo not drawn),-83.7
8,CC(C)CCN1CCN(Cc2cccn2-c2ccccn2)CC1CCO (stereo not drawn),-36.6
9,C=CCc1ccccc1OCC(O)CN1CCN(c2ccccc2OC)CC1.Cl (stereo not drawn),-52.3
10,CCn1c(SCC(=O)Nc2cc(NC(C)=O)ccc2OC)nnc1-c1cccnc1,7.42
11,O=C(Nc1ccccc1N1CCOCC1)c1ccc([N+](=O)[O-])o1,-1
12,Cc1c(C(=O)c2ccccc2)c(=O)n(C)c(=O)n1C,9.65
13,O=C1c2ccccc2C(=O)N1CCCc1nc(-c2ccccn2)no1,-4.38
14,Cc1cnc(C(=O)NC2CC(C)(C)Cc3c2cnn3-c2cccc(F)c2)cn1 (stereo not drawn),3.82
15,O=C(CCN1CCN(c2ccccc2)CC1)N/N=C/c1ccc([N+](=O)[O-])o1,-58.5
16,Cc1cccc(OCC(O)CN2CCN(CCN3C(=O)c4cccc5cccc(c45)C3=O)CC2)c1C (stereo not drawn),15.1
17,CCCn1c(N2CCN(C(=O)/C=C/C(=O)O)CC2)nc2ccccc21,14.7
18,COc1ccc(NC(=S)N(CCCN2CCOCC2)C(C)c2cc3ccccc3o2)cc1 (stereo not drawn),-63.1
19,O=C(/C=C/c1ccoc1)c1ccccc1O,3.71
20,CC(C)(C)OC(=O)N/N=C\c1ccc(OC(=O)c2ccco2)cc1,10.8
21,COc1ccc(S(=O)(=O)Nc2ccccc2OC)cc1NC(=O)c1cc2ccccc2oc1=O,-4.91
22,c1ccc(-n2c(-c3ccco3)nnc2-c2ccco2)cc1,5.9

row,Compound,"hERG current change (%, negative = inhibition) at 1uM [%]"
1,COc1ccc(OC)c(CN2CCC(Cc3ccccc3)CC2)c1.O=C(O)C(=O)O,-61.9
2,CC(C1CC1)N(C(=O)NC1CCS(=O)(=O)C1)c1ccccc1 (stereo not drawn),6.55
3,COc1ccc2[nH]cc(C(O)CN3CCC(C(N)=O)CC3)c2c1 (stereo not drawn),11.1
4,CCN1/C(=C/C=C/c2oc3ccc(-c4ccccc4)cc3[n+]2CC)Oc2ccc(-c3ccccc3)cc21.CCOS(=O)(=O)[O-],-2.56
5,CCCc1[nH]n(-c2nc3ccccc3s2)c(=O)c1C=NCC(C)C,6.14
6,Cl.O=C(NCCCn1ccnc1)c1cc(Cl)cc(Cl)c1,4.65
7,OCCC1CN(Cc2cccn2-c2ncccn2)CCN1Cc1ccccc1 (stereo not drawn),-33.4
8,CC1CN(CC(=O)Nc2ccc([N+](=O)[O-])cc2Br)CC(C)O1 (stereo not drawn),4.18
9,COc1ccc([C@@H]2Sc3cc(OC)ccc3N(CCN(C(C)C)C(C)C)C(=O)[C@H]2OC(C)=O)cc1.Cl,-70
10,COc1cc(OC)cc(C(=O)N2CCN(Cc3ccccc3[N+](=O)[O-])CC2)c1.O=C(O)C(=O)O,-7.12
11,CCCCCCCNC(=O)C1(CC2CC(c3cccc(Br)c3)=NO2)CCN(C(=O)CCCCCBr)CC1 (stereo not drawn),-72
12,O=C(Cc1ccc(Cl)cc1)N1CCN(C(=O)c2ccco2)CC1,4.2
13,CCOC(=O)c1cc2cc(OCc3ccccc3)ccc2nc1C,8.83
14,COc1cccc(N2CC(C(=O)N3CCC4(CC3)CC(=O)c3ccccc3O4)CC2=O)c1 (stereo not drawn),3.79
15,CCOC(=O)C1(Cc2cccc(F)c2)CCN(CC2CC2)CC1,-2.54
16,CCOC(=O)Cc1nc2ccccc2o1,9.03
17,Cl.OC(COc1ccccc1)CN1CCC(Cc2ccccc2)CC1 (stereo not drawn),-78
18,Cc1c(CCOC(=O)CC23CC4CC(CC(C4)C2)C3)sc[n+]1CC(=O)c1ccccc1.[Br-],-6.04
19,O=C(Cn1cc2c(n1)CCCC2)N1CCCC1,8.36
20,COc1ccc(NC(=O)COc2ccc(C)cc2)c([N+](=O)[O-])c1,8.91
21,COC(=O)C1=C(c2cc3ccccc3o2)C[C@@H]2CC[C@H]1N2C(=O)N1CCCC1,7.5

# — publication PMC4336329 (PLoS ONE, 2015)
